# Source: PubChem BioAssay (The Scripps Research Institute Molecular Screening Center)
# ADAM10 inh: ADAM10 inhibition, QFRET primary screen; O14672; recombinant ADAM10, EDANS/DABCYL FRET peptide cleavage, 3 h; inhibition, % at 7 µM; 370,000 compounds, 0.62% hits; AID 720582;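 active = inhibition above a per-campaign cutoff equal to the mean of compounds falling between control-based bounds plus 3 SD, cut at about 20% in these data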
# PLC-gamma1 inh: blocks human PLC-gamma1 enzyme activity | P19174 | AID 720700 | 370,000 compounds, 0.84% hits | inhibition, % at 12.2 µM | purified PLC-gamma1, fluorogenic substrate, fluorescence; in the data active = inhibition above about 9.5%
# KLK7 zymogen act: proKLK7 (human) activation, primary screen. purified proKLK7, EDANS-DABCYL substrate fluorescence; 100% is mature enzyme control, 0% vehicle. activation, % at 7 µM. 370,000 compounds, 0.9% hits;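 active = activation above the mean of all tested compounds plus 3 SD, computed per campaign excluding outliers beyond control limits, cut at about 13% in these data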
# Target sequence (P49862 whole entry, looked up): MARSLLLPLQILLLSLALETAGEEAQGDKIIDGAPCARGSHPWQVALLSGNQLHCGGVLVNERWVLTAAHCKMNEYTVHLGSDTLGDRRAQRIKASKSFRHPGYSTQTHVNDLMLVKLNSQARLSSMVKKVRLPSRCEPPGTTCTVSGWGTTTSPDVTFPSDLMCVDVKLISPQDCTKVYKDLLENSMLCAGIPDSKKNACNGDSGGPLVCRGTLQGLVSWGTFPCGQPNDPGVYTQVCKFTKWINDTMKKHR
# ADAM17 inh: ADAM17 inhibition, QFRET primary screen. inhibition, % at 6.95 µM. P78536. recombinant ADAM17, EDANS/DABCYL FRET peptide cleavage. AID 720648. 370,000 compounds, 0.83% hits;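 active = inhibition above the mean of compounds lying between control limits plus 3 SD, set per campaign, cut at about 8.5% in these data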
# PLC-beta3 inh: PLC-beta3 (human) inhibition, primary screen | Q01970 | Purified PLC-beta3, fluorogenic substrate, fluorescence | inhibition, % at 12.2 µM | AID 720704 | 370,000 compounds, 0.18% hits; in the data active = inhibition above about 11%
# ADAM10 confirm: confirmation of inhibitors of human ADAM10; inhibition, % at 6.95 µM; ADAM10 QFRET peptide cleavage, EDANS fluorescence; AID 743208; 2,100 compounds, 1% hits; shares compounds with ADAM10 inh;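 active = inhibition above about 20% chosen separately for each screening run, limit read from the data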
# ADAM17 counter: inhibits human ADAM17 in ADAM10 exosite counter-screen. shares compounds with ADAM10 inh. ADAM17 QFRET peptide cleavage, EDANS fluorescence. inhibition, % at 6.95 µM. 2,100 compounds, 0.5% hits. AID 743214;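 active = mean triplicate inhibition above the solvent-only control wells' mean plus 3 SD, cut at about 12% in these data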
# Hits are given with their value; 0 = inactive; - = no result given. Only some compounds are listed: those with a hit (about 2.9% of all), similar ones and a draw of the others.
SMILES,ADAM10 inh,PLC-gamma1 inh,KLK7 zymogen act,ADAM17 inh,PLC-beta3 inh,ADAM10 confirm,ADAM17 counter
CC(C)(C)OC(=O)NCCCC[C@H](NC(=O)c1nc[nH]c1C(=O)NC(c1ccccc1)c1ccccc1)C(=O)OC(C)(C)C,22,0,0,0,0,0,0
CCCC1CCC2(CC1)CCC2OC(=S)Nc1ccccc1C(F)(F)F (stereo not drawn),0,0,-,0,0,-,-
COc1ccccc1C(=O)NCCC(=O)Nc1ccc(S(=O)(=O)N2CC(C)CC(C)C2)cc1 (stereo not drawn),29,0,0,9.6,0,0,0
CCCN(CCC)CCNC(=O)c1cc2c(-c3ccc(Cl)cc3)nn(C)c2s1,0,0,0,0,0,-,-
C[C@H]1CN([C@@H](C)CO)C(=O)c2cccc(NC(=O)Nc3ccc(C(F)(F)F)cc3)c2O[C@H]1CN(C)C,0,0,0,0,0,-,-
COc1ccc(-c2csc(NC(=O)c3c(OC)cccc3OC)n2)cc1,30,0,0,0,0,0,0
Cc1ccc(CN2C(=O)[C@@H]3Cc4c([nH]c5ccccc45)C(C)(C)N3C2=O)cc1,0,0,0,0,0,-,-
Cc1ccc(S(=O)(=O)N2CCC(C(=O)Nc3ccc(C(C)C)cc3)CC2)cc1,0,0,0,0,0,-,-
O=C(Cn1nc(C(F)F)cc1C(F)F)NNC(=S)Nc1ccc([N+](=O)[O-])cc1,21,0,0,0,0,0,0
CCOC(=O)C1=CNS(=O)(=O)NC1c1ccc2ccccc2c1 (stereo not drawn),0,0,0,0,0,-,-
Cc1nc(-c2cccc(NC(=O)c3cccs3)c2)cs1,0,0,0,0,0,-,-
Cc1cccc(C(=O)NN2C(=O)C3C(c4ccccc4)C=CC(c4ccccc4)C3C2=O)c1 (stereo not drawn),19.8,0,0,0,0,0,0
O=C(NC1CCCC1)C1C(c2ccc(C(F)(F)F)cc2)=Nc2ccccc2N1C(=O)c1cccc(C(F)(F)F)c1 (stereo not drawn),0,0,0,0,0,-,-
OC(c1ccc(F)cc1)c1nc(-c2ccc(F)c(Cl)c2)cs1 (stereo not drawn),20,0,0,0,0,0,0
Cc1c(NC(=O)C2CCCN(S(=O)(=O)c3ccc(C(C)(C)C)cc3)C2)c(=O)n(-c2ccccc2)n1C (stereo not drawn),0,0,0,0,0,-,-
COc1cc(CNc2ncnc3c2ncn3[C@H]2CN(Cc3ccccc3)C[C@@H](COC(C)=O)O2)cc(OC)c1OC,0,0,0,0,0,-,-
COc1cc(CNc2nc3c(C)cc(C)cc3s2)ccc1O,21.8,0,0,0,0,0,0
CC(Sc1ccccc1)C(=O)NNC(=O)c1ccncc1 (stereo not drawn),0,0,0,0,0,-,-
CN(c1ccccc1)S(=O)(=O)c1cccc(C(=O)NC2CCCC2)c1,0,0,0,0,0,-,-
Cc1ccc(NC(=O)COC(=O)/C=C/c2cccs2)cc1,0,0,0,0,0,-,-
Cc1cccc(NC(=O)c2nc[nH]c2C(=O)N[C@@H](CCCCNC(=O)OC(C)(C)C)C(=O)OC(C)(C)C)c1,33,0,0,12,0,0,0
Cc1ccc(SCCNC(=O)c2ccc(C)c(S(=O)(=O)Nc3ccccc3C)c2)cc1,21,0,0,0,0,0,0
O=C(Nc1ccc(Cl)c(Cl)c1)c1ccc(Cn2cc(Cl)cn2)cc1,29,0,0,0,0,0,0
Cc1c(C2(O)CCCCC2)[nH]c2ccccc12,0,0,0,0,0,-,-
Cc1ccsc1/C=N/NC(=O)c1nnn(-c2nonc2N)c1CN(C)c1ccccc1,22,0,0,0,0,0,0
SMILES,ADAM10 inh,PLC-gamma1 inh,KLK7 zymogen act,ADAM17 inh,PLC-beta3 inh,ADAM10 confirm,ADAM17 counter
O=C(CSc1ncnc2scc(-c3ccccc3)c12)Nc1ccc(C(=O)O)cc1,0,0,0,0,0,-,-
CC(C)NC(=O)c1onc(CSc2cccc3ccccc23)c1C(=O)O,86,0,0,0,0,0,0
O=C(Cn1ncc2c1-c1ccccc1OC2)Nc1ccc(S(=O)(=O)N2CCCCC2)cc1,22.4,0,0,10.1,0,0,0
CC(C)(C)OC(=O)CNC(=O)c1[nH]cnc1C(=O)N[C@@H](CCCCNC(=O)OC(C)(C)C)C(=O)OC(C)(C)C,23,0,0,0,0,0,0
Cc1cccnc1NC(=O)COc1ccc2oc3c(c2c1)CCCC3,82,0,0,0,0,0,0
Cc1c(C(=O)N(C)Cc2ccc(OC(F)F)cc2)oc2ccccc12,19.8,0,0,0,0,0,0
Nc1[nH]c(C(=O)c2ccccc2)c(-c2ccc3c(c2)OCO3)c1C(=O)NCCc1c[nH]c2ccccc12,27,0,0,0,0,0,0
O=C(CN1CCN(Cc2cccc(C(F)(F)F)c2)CC1)NCC(=O)Nc1ccc(F)c(F)c1F,0,0,0,0,0,-,-
CCOC(=O)[C@]12CCC=C1N(Cc1ccc(Cl)cc1Cl)C(=O)[C@H](CC(=O)NCc1ccc(OC)c(OC)c1)C2,20.2,0,0,0,0,0,0
CCCCCCCCN1C(=O)[C@@H](CC(=O)NCCCN2CCCC2=O)C[C@@]2(C(=O)OC)C1=C[C@H](C1CCCC1)O[C@@H]2C,0,0,0,0,0,-,-
C=CCC[C@@H](Cc1ccc(F)cc1)C(=O)OC[C@@H](NC(=O)[C@@H](CC=C)CC(=O)N[C@@H](CO)Cc1ccccc1)C(C)(C)C,21,0,0,0,0,0,0
CC(C)C[C@@H]1COc2cc(Br)ccc2S(=O)(=O)N1Cc1cn(CC2CCCCC2)nn1,0,0,0,0,0,-,-
CN1Cc2c(N3CCOCC3)nc(SCCC#N)c(C#N)c2CC1(C)C,0,0,0,0,0,-,-
Cc1ccc(NC(=O)c2cccc(S(=O)(=O)N(C)c3ccccc3)c2)cc1S(=O)(=O)N1CCOCC1,20.5,0,0,0,0,0,0
Cc1ccc(C)c(OCCC(=O)OCC(=O)Nc2ccc(C)c(S(=O)(=O)N3CCCCC3)c2)c1,26.9,0,0,0,0,0,0
Cc1cc(C)cc(C(=O)N(C)C2CCCN(Cc3ccccc3F)C2)c1 (stereo not drawn),0,0,0,0,0,-,-
COC(=O)C(Cc1cnc(Cl)s1)(C(=O)OC)c1ccc(C(F)(F)F)cc1[N+](=O)[O-],20,0,0,0,0,0,0
